Reference: the supplement of paper PMC10338343
± gives the standard deviation.

System: MILI (PIWIL2) piRISC loaded with L1MC piRNA (26 nt)
Assay: pre-steady-state target cleavage rate (min^-1); guide: L1MC piRNA 5'p-UAACUAAAUACUAUGCAAGCUGUAGG; MIWI and MILI are mouse PIWI proteins and EfPiwi is from a freshwater sponge; tags in brackets are library labels; higher = faster piRNA-guided slicing of the target
Conditions: auxiliary factor: 500 nM mouse GTSF1
In short: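 Cleave-'n-Seq used a transcribed, DNA-blocked target RNA library at 0.1 nM and active affinity-purified piRISC with one synthetic guide at 1 nM, with or without 500 nM GTSF1 partner protein, in HEPES–potassium acetate buffer at 33 °C for 0–8 or 0–960 min. Uncleaved targets were sequenced and normalised to depth and to weakly complementary targets, and three trials were pooled with k3 capped at 0.0001 min^-1. The pre-steady-state cleavage rate was estimated by a burst-and-steady-state fit.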

Row | Sequence | pre-steady-state target cleavage rate
1 | UCCUGGAACAGACUUGCAUAGUAUUUAGUUA | 0.217 ± 0.014
2 | UCCUGCUACAGGUUGCAUACUAUUUAGUUA | 0.0385 ± 0.0068
3 | UCCUGGAUGAGCUAUGCAUAGUAUUUAGUUA | 0.202 ± 0.013
4 | UCCUCGUACAGCUUGCAAAGUAUUUAGUUA | 0.149 ± 0.01
5 | UCCUGCUACAGCUUGCUUAGUAUUUAGUUA | 0.248 ± 0.013
6 | UCCUGCUACAGCUUGCAUAGUAUUCAGUUA | 0.244 ± 0.038
7 | UCCUGGUACAGCUUCAUAGUAUUUAGUUA | 0.209 ± 0.027
8 | UCCUGGAAGAGCAUGCAUAGUAUUUAGUUA | 0.196 ± 0.015
9 | UCCUGGUACAGCUGCAUAGUAUUUAGUUA | 0.23 ± 0.016
10 | UCCUGGAUCAGCUUGCAUCGUAUUUAGUUA | 0.0942 ± 0.012
11 | UCCUGGUAGAGCAUGCAUAGUAUUUAGUUA | 0.196 ± 0.018
12 | UCCUGGAACAGGUUGCAUAGAAUUUAGUUA | 0.0524 ± 0.011
13 | UCCUGGAUCAUGCUUGCAUAGUAUUUAGUUA | 0.18 ± 0.019
14 | UCCUGGAUCAGCUAGCUUAGUAUUUAGUUA | 0.214 ± 0.018
15 | UCCUGCUACAGCGUUGCAUAGUAUUUAGUUA | 0.267 ± 0.018
16 | UCCUCCUACACCUUGCAUAGUAUUUAGUUA | 0.237 ± 0.025
17 | UCCUCCUACAGCUUGGAUAGUAUUUUGUUA | 0.164 ± 0.028
18 | UCCUCCUAAGCUUGCAUAGUAUUUAGUUA | 0.23 ± 0.015
19 | UCCUGGAUGUCGAUGCAUAGUAUUUAAGUUA | 0.145 ± 0.019
20 | UCCUCCUACAGCUUGCAUAGUGAUUUAGUUA | 0.0192 ± 0.0061

Row | Sequence | pre-steady-state target cleavage rate
21 | UCCUGGUACACCUUGCUUAGUAUUUAGUUA | 0.134 ± 0.024
22 | UCCUGCUACAGCCUGCAUAGUAUUUAGUUA | 0.279 ± 0.025
23 | UCCUGGAACAGCUUGCAUAGUAUUUAGUUU [g2:g23:cont:t1U] | 0.278 ± 0.02
24 | UCCUGCUACAGCUUGCAUAGUAUUUAGUGA | 0.193 ± 0.033
25 | UCCUGCUACAGCUGCAUAGUAUUUAGUUA | 0.271 ± 0.02
26 | UCCUGCUACAGCCUUGCAUAGUAUUUAGUUA | 0.308 ± 0.025
27 | UCCUGCUACAGCUUGCAUAGUAUAUAGUUA | 0.227 ± 0.029
28 | UCCUGCUACUAGCUUGCAUAGUAUUUAGUUA | 0.176 ± 0.022
29 | UCCUGGAACAGCUUGCAUAGUAUUUAAGUUA | 0.195 ± 0.029
30 | UCCUGGUACAGCUAGCAUAGUAUUUAGUUA | 0.259 ± 0.017
31 | UCCUGGAUGUGCUUGCAUAGUACUUUAGUUA | 0.0231 ± 0.0092
32 | UCCUGGAUGUCGAAGCAUAGUAUUUAGUUA [g2:g16:cont:t1A] | 0.0359 ± 0.0067
33 | UCCUGGAUGUCCUUGCCUAGUAUUUAGUUA | 0.0522 ± 0.0084
34 | UCCUGCUACUGCUAGCAUAGUAUUUAGUUA | 0.253 ± 0.017
35 | UCCUGGAUGAGACUUGCAUAGUAUUUAGUUA | 0.186 ± 0.021
36 | UCCUGGAUCAGCAUGCAUAGUAUUUAGUUA | 0.314 ± 0.019
37 | UCCUGCUACAGCUAGCUUAGUAUUUAGUUA | 0.227 ± 0.018
38 | UCCUCCUACAGCUUGCAUACUAUUUAGUUA | 0.088 ± 0.013
39 | UCCUGCAACAGCUUGCAUAGUAUAUAGUUA | 0.36 ± 0.038
40 | UCCUCCUACAGCUAGCAUAGUAUUAAGUUA | 0.205 ± 0.019

Same assay, conditions: auxiliary factor: none (no GTSF1)

Row | Sequence | pre-steady-state target cleavage rate
41 | UCCUGGAACAGACUUGCAUAGUAUUUAGUUA | 0.00682 ± 0.0024
42 | UCCUGCUACAGGUUGCAUACUAUUUAGUUA | 0.00412 ± 0.002
43 | UCCUGGAUGAGCUAUGCAUAGUAUUUAGUUA | 0.0126 ± 0.0025
44 | UCCUCGUACAGCUUGCAAAGUAUUUAGUUA | 0.00953 ± 0.0024
45 | UCCUGCUACAGCUUGCUUAGUAUUUAGUUA | 0.00684 ± 0.0021
46 | UCCUGCUACAGCUUGCAUAGUAUUCAGUUA | 0.00294 ± 0.0021
47 | UCCUGGUACAGCUUCAUAGUAUUUAGUUA | 0.00866 ± 0.0031
48 | UCCUGGAAGAGCAUGCAUAGUAUUUAGUUA | 0.00911 ± 0.0029
49 | UCCUGGUACAGCUGCAUAGUAUUUAGUUA | 0.0103 ± 0.0029
50 | UCCUGGAUCAGCUUGCAUCGUAUUUAGUUA | 0.00789 ± 0.0027
51 | UCCUGGUAGAGCAUGCAUAGUAUUUAGUUA | 0.0109 ± 0.0033
52 | UCCUGGAACAGGUUGCAUAGAAUUUAGUUA | 0.0038 ± 0.002
53 | UCCUGGAUCAUGCUUGCAUAGUAUUUAGUUA | 0.00983 ± 0.0024
54 | UCCUGGAUCAGCUAGCUUAGUAUUUAGUUA | 0.00868 ± 0.002
55 | UCCUGCUACAGCGUUGCAUAGUAUUUAGUUA | 0.01 ± 0.0033
56 | UCCUCCUACACCUUGCAUAGUAUUUAGUUA | 0.0085 ± 0.0022
57 | UCCUCCUACAGCUUGGAUAGUAUUUUGUUA | 0.00424 ± 0.0026
58 | UCCUCCUAAGCUUGCAUAGUAUUUAGUUA | 0.00512 ± 0.002
59 | UCCUGGAUGUCGAUGCAUAGUAUUUAAGUUA | 0.00656 ± 0.0024
60 | UCCUCCUACAGCUUGCAUAGUGAUUUAGUUA | 0.00528 ± 0.0024

Row | Sequence | pre-steady-state target cleavage rate
61 | UCCUGGUACACCUUGCUUAGUAUUUAGUUA | 0.0117 ± 0.0037
62 | UCCUGCUACAGCCUGCAUAGUAUUUAGUUA | 0.00704 ± 0.0031
63 | UCCUGGAACAGCUUGCAUAGUAUUUAGUUU [g2:g23:cont:t1U] | 0.0155 ± 0.0044
64 | UCCUGCUACAGCUUGCAUAGUAUUUAGUGA | 0.00299 ± 0.0027
65 | UCCUGCUACAGCUGCAUAGUAUUUAGUUA | 0.00665 ± 0.0026
66 | UCCUGCUACAGCCUUGCAUAGUAUUUAGUUA | 0.00822 ± 0.0026
67 | UCCUGCUACAGCUUGCAUAGUAUAUAGUUA | 0.00382 ± 0.0029
68 | UCCUGCUACUAGCUUGCAUAGUAUUUAGUUA | 0.0074 ± 0.0023
69 | UCCUGGAACAGCUUGCAUAGUAUUUAAGUUA | 0.00781 ± 0.0028
70 | UCCUGGUACAGCUAGCAUAGUAUUUAGUUA | 0.00964 ± 0.0026
71 | UCCUGGAUGUGCUUGCAUAGUACUUUAGUUA | 0.00627 ± 0.0028
72 | UCCUGGAUGUCGAAGCAUAGUAUUUAGUUA [g2:g16:cont:t1A] | 0.00487 ± 0.0016
73 | UCCUGGAUGUCCUUGCCUAGUAUUUAGUUA | 0.00452 ± 0.002
74 | UCCUGCUACUGCUAGCAUAGUAUUUAGUUA | 0.0054 ± 0.0023
75 | UCCUGGAUGAGACUUGCAUAGUAUUUAGUUA | 0.00953 ± 0.0028
76 | UCCUGGAUCAGCAUGCAUAGUAUUUAGUUA | 0.0108 ± 0.0031
77 | UCCUGCUACAGCUAGCUUAGUAUUUAGUUA | 0.00468 ± 0.0023
78 | UCCUCCUACAGCUUGCAUACUAUUUAGUUA | 0.00383 ± 0.0021
79 | UCCUGCAACAGCUUGCAUAGUAUAUAGUUA | 0.00582 ± 0.0026
80 | UCCUCCUACAGCUAGCAUAGUAUUAAGUUA | 0.0038 ± 0.0018
